Data reported in PubChem BioAssay (NCI).
Compounds without any hit were thinned out: in the full panel of roughly 83,000, 20% have a hit.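 Method: cells in 96-well plates; compound added at one concentration; 48 h incubation; percent growth measured; values under 10 scored active.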 The source made the active and inactive calls.

Each compound was assayed on MCF7 breast (assay: NCI-60 one-dose screen, 48 h (100 = growth as untreated, 0 = no growth, -100 = all killed)). Details: 10 µM unless noted.
For `COc1cnc2c(c1)C(=O)c1c-2n(CCCNC(C)C)c(=O)c2cc(Cl)ccc12`, the growth was -58.6% (active).
For `Cc1nn(-c2cccc(Cl)c2)c(C)c1N=Nc1ccc(Br)cc1`, the growth was 89.4% (inactive).
In the case of `CCCCCCCCCCCCNC(=O)N[C@H](C(=O)N[C@H]1/C=C/OCCNC(=O)/C=C/[C@H](C(C)C)NC1=O)C(C)C`, the growth is reported as 32.4% (inactive).
For `Cc1ccc(C(CN(C)C)C(=O)c2ccccc2)cc1` (centres undefined), the growth was -0.801% (active).
For `CCCCCCCCCCCCCCCCCC(=O)[O][Sn]([CH2]CCC)([CH2]CCC)[CH2]CCC`, the growth was -93.1% (active).
`Cc1c2c(cc3c1[nH]c1ccccc13)C=NCC2` was tested, and the growth was 60.8% (inactive).
With `COc1ccc(C(=O)C(CN(C)C)c2ccc(OC)cc2)cc1` (centres undefined) the growth was 18.5% (inactive).
In the case of `CC(=O)O[C@H]1CC[C@]2(C)[C@H]3CC=C4[C@@H]5CC(C)(C)CC[C@]5(C(=O)OCC(COC(=O)C(Cl)Cl)(COC(=O)C(Cl)Cl)NC(=O)C(Cl)Cl)CC[C@@]4(C)[C@]3(C)CC[C@H]2C1(C)C`, the growth is reported as 41.9% (inactive).
With `COc1ccc2c(c1)C1=NN(C(=O)CO)[C@H](c3ccc(OC(F)(F)F)cc3)[C@@H]1CC2` the growth was 83.2% (inactive).
For `COc1ccc(Cl)cc1Nc1nc(C(F)(F)F)ccc1C(=O)NN`, the growth was 90.4% (inactive).
With `CC(C)c1cccc(C#N)c1` the growth was 95.1% (inactive).
In the case of `COc1ccc2nc3ccccc3c(NCc3ccc(C)cc3)c2c1`, the growth is reported as 3.43% (active).
In the case of `CS(=O)(=O)c1ccc(C(=O)N/N=C/c2ccccc2Cl)cc1`, the growth is reported as 93.3% (inactive).
For `CC(C)(C)c1ccc(C(=O)Nc2sc3cc(O)ccc3c2C(N)=O)cc1`, the growth was 44% (inactive).
`COc1cc(/C=C\c2cc(/C=C\c3ccc(O)c(OC)c3)n(C(=O)Nc3ccc(C(F)(F)F)cc3)n2)ccc1O` was tested, and the growth was 22.9% (inactive).
`CCOC(=O)c1cc(N)nc2ccccc12` was tested, and the growth was 107% (inactive).
In the case of `CCSCC1CC(O)(c2ccccc2)C(c2ccccc2)C(c2ccc(F)cc2)O1` (centres undefined), the growth is reported as 1.86% (active).
With `CN1C2CCC1/C(=C\c1ccc(Cl)cc1)C(=O)/C2=C/c1ccc(Cl)cc1` the growth was 22.7% (inactive).
With `CCOC(=O)C1=C(C)NC(=S)NC1c1ccccc1` (centres undefined) the growth was 99.7% (inactive).
`C=C1C(=O)O[C@H]2[C@H]1CC/C(COC(=O)N[C@@H](Cc1c[nH]c3ccccc13)C(=O)OC)=C\CC[C@@]1(C)O[C@@H]21` was tested, and the growth was 11.7% (inactive).
With `Cc1nc(N)nc2c1CCC(Nc1ccccc1)S2` (centres undefined) the growth was 104% (inactive).
For `COc1cc(OC)c2sc(-c3ccc(-n4cncc4-c4ccc(OC)c(N)c4)cc3)nc2c1`, the growth was 67.3% (inactive).
With `COc1cc(OC)cc(-c2ccc(-c3ccc(C(=N)N)s3)s2)c1` the growth was -72.8% (active).

Each compound was assayed on HCT-116 colon in the same assay as above. Details: 10 µM unless noted.
For `CCN(CC)C(=O)O/N=C(/C)c1ccccc1`, the growth was 104% (inactive).
With `COc1ccc2c(c1)sc1nc(-c3ccccc3)c(-c3cccc4ccccc34)n12` the growth was 18.6% (inactive).
For `CC(C)N(C(=S)SSC(=S)N(C(C)C)C(C)C)C(C)C`, the growth was 96.7% (inactive).
`CC(C)CC1NC(=O)C(CC(C)C)N(CO)C1=O` (centres undefined) was tested, and the growth was 98.8% (inactive).
In the case of `Cc1ccccc1C1CC(=O)c2ccccc2C1C` (centres undefined), the growth is reported as 95.3% (inactive).
In the case of `CN(C)CC(=O)c1ccc2cc(Br)c3ccccc3c2c1`, the growth is reported as 49.3% (inactive).
In the case of `COc1ccc(NC(=O)Cn2c(=O)sc3c(-c4ccc(Cl)cc4)cc(-c4ccc(Cl)cc4)nc32)cc1`, the growth is reported as 88.1% (inactive).
In the case of `COc1cccc(/C=N\Nc2ccc([N+](=O)[O-])cn2)c1O`, the growth is reported as 8.72% (active).
For `CCN(CC)CC(=O)Nc1c(C)cc(C(=O)NN)cc1C`, the growth was 102% (inactive).
In the case of `CCCCCCCCCCCCNC(=O)N[C@H](C(=O)N[C@H]1/C=C/OCCNC(=O)/C=C/[C@H](C(C)C)NC1=O)C(C)C`, the growth is reported as 25.5% (inactive).
With `CCCCCCCCCCCCCCCCCC(=O)[O][Sn]([CH2]CCC)([CH2]CCC)[CH2]CCC` the growth was -96.2% (active).
For `COc1ccc(Cl)cc1Nc1nc(C(F)(F)F)ccc1C(=O)NN`, the growth was 38.8% (inactive).
For `COc1ccc2nc3ccccc3c(NCc3ccc(C)cc3)c2c1`, the growth was 8.58% (active).
For `CC(C)(C)c1ccc(C(=O)Nc2sc3cc(O)ccc3c2C(N)=O)cc1`, the growth was 74% (inactive).
In the case of `COc1cc(/C=C\c2cc(/C=C\c3ccc(O)c(OC)c3)n(C(=O)Nc3ccc(C(F)(F)F)cc3)n2)ccc1O`, the growth is reported as -53.7% (active).
`CN1C2CCC1/C(=C\c1ccc(Cl)cc1)C(=O)/C2=C/c1ccc(Cl)cc1` was tested, and the growth was 17.4% (inactive).
`CCOC(=O)C1=C(C)NC(=S)NC1c1ccccc1` (centres undefined) was tested, and the growth was 103% (inactive).
In the case of `C=C1C(=O)O[C@H]2[C@H]1CC/C(COC(=O)N[C@@H](Cc1c[nH]c3ccccc13)C(=O)OC)=C\CC[C@@]1(C)O[C@@H]21`, the growth is reported as -78% (active).
`Cc1nc(N)nc2c1CCC(Nc1ccccc1)S2` (centres undefined) was tested, and the growth was 97% (inactive).
With `COc1cc(OC)c2sc(-c3ccc(-n4cncc4-c4ccc(OC)c(N)c4)cc3)nc2c1` the growth was 66% (inactive).
`COc1cc(OC)cc(-c2ccc(-c3ccc(C(=N)N)s3)s2)c1` was tested, and the growth was -73.5% (active).
